High-throughput results deposited in PubChem BioAssay by several laboratories.
Hits are enriched below; roughly 2.5% of the tested compounds scored in any of these assays.
aDG glyco up – activators of alpha-DG glycosylation, primary screen, uHTS, Pro5-aDG cells, AlphaScreen; alpha-DG glycosylation AlphaScreen (IIH6); 0% Pro5, 100% B10-LARGE cell signal; activation, % at 10 µM; hit rate 0.22% among 360,000; AID 624168, 2012;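 active means activation of at least 8% versus controls, or a plate z-score of at least 8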;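 further: Pro5 are CHO cells carrying HIG-tagged alpha-DG that lacks glycosylation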
HSF1 inhib – HSF1 inhibitors in luciferase reporter cells, primary screen, cell-based, NIH3T3, luminescence; activity change, negative = inhibition, % at 7.5 µM (by protocol); hit rate 0.77% among 300,000; NIH3T3-HGL HSE-luciferase, MG132-induced, luminescence 8 h; active compounds read low; AID 2098, 2009;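 active means more than half of replicate wells show activity change below -50%, luminescence cut by over half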;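 further: luciferase reports HSF-1 transcriptional activity via heat shock element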
HSF1 activator – HSF-1 activators, primary screen, NIH3T3-HGL cells, MG132 stress, luminescence, single point; hit rate 1.7% among 300,000; NIH3T3-HGL HSF-1 luciferase reporter, 8 h; 100% = twice DMSO control signal; activation, % at 9 µM; AID 504408, 2011;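 active means mean replicate activation of at least 50% with a set share of replicates each reaching 50%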
DYRK1A inh – rat Dyrk1A kinase inhibitors, primary screen, biochemical, single point, plate reader. Dual specificity tyrosine-phosphorylation-regulated kinase 1A (Rattus norvegicus), Q63470. ADP-Glo luminescence, NFATc1 peptide. inhibition, % at 12.5 µM. hit rate 0.43% among 310,000; in the data active means inhibition above about 50%
NPR2 activator – human GC-B receptor activators, primary screen, HEK293 GC-B cells, cGMP TR-FRET, EC30 CNP; 0% at EC30 CNP, 100% saturating CNP; activation, % at 10 µM; hit rate 0.11% among 370,000; AID 1920062, 2024;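 active means activation at 10 µM reaching about 35% in either raw or pattern-adjusted values, limit read from the data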
GC-A act – GC-A stimulated cGMP production enhancers – HEK293 GC-A cells, cGMP TR-FRET, EC30 ANP, primary screen. hit rate 0.14% among 370,000. activation, % at 10 µM. Atrial natriuretic peptide receptor 1 (Homo sapiens), P16066. 0% at EC30 ANP, 100% saturating ANP; in the data active means activation above about 40%
Hits are given with their value.

Screening Cc1cnc(NC(=O)CSc2nnc(COc3ccccc3)o2)s1 returned aDG glyco up inactive, HSF1 inhib inactive, HSF1 activator inactive, DYRK1A inh inactive, NPR2 activator inactive and GC-A act inactive.
Cc1ccc(C)c(NC(=S)N2CCC(c3nc4ccccc4s3)CC2)c1 was read as aDG glyco up inactive, HSF1 inhib inactive, HSF1 activator inactive and DYRK1A inh inactive.
Screening CCOC(=O)c1ccc(CNC(=O)C2CCC(=O)N(Cc3cccc(OC)c3)C2)o1 (stereo unspecified) returned aDG glyco up inactive, HSF1 inhib inactive, HSF1 activator inactive, DYRK1A inh inactive, NPR2 activator inactive and GC-A act inactive.
For COc1cc(/C=C(\C#N)c2nc3ccc(C)cc3[nH]2)c([N+](=O)[O-])cc1OC the results were aDG glyco up inactive, HSF1 inhib inactive, HSF1 activator 64, DYRK1A inh inactive, NPR2 activator inactive and GC-A act inactive.
Screening Cc1c(Cl)ccc2sc(NC(=O)C3CC3)nc12 returned aDG glyco up inactive, HSF1 inhib inactive, HSF1 activator inactive, DYRK1A inh inactive, NPR2 activator inactive and GC-A act 55.
`CC1=NN(c2ccccc2)C(=O)C1N=Nc1ccc(S(N)(=O)=O)cc1` (stereo unspecified) gave aDG glyco up inactive, HSF1 inhib -78, HSF1 activator inactive, DYRK1A inh inactive, NPR2 activator inactive and GC-A act inactive.
Screening C=CCN1C(=O)/C(=C\c2ccc(Cl)cc2)N=C1SCC(=O)NCCC returned aDG glyco up inactive, HSF1 inhib inactive, HSF1 activator inactive, DYRK1A inh inactive, NPR2 activator inactive and GC-A act inactive.
For O=C(COC(=O)/C=C/c1ccc(F)cc1)NC(=O)NCc1ccccc1 the results were aDG glyco up inactive, NPR2 activator inactive and GC-A act inactive.
Cc1ccc(Nc2nc(NCCCN3CCOCC3)nc(N)c2[N+](=O)[O-])cc1C was read as aDG glyco up inactive, HSF1 inhib inactive, HSF1 activator inactive, DYRK1A inh inactive, NPR2 activator inactive and GC-A act inactive.
`O=C(O)/C=C/C(=O)Nc1cc(F)ccc1F` gave aDG glyco up inactive, HSF1 inhib -72, HSF1 activator inactive, DYRK1A inh inactive, NPR2 activator inactive and GC-A act inactive.
For CCOC(=O)c1c(NC(=O)c2cccs2)sc2c1CCN(C(=O)OCC)C2 the results were aDG glyco up inactive, HSF1 inhib inactive, HSF1 activator 71, DYRK1A inh inactive, NPR2 activator inactive and GC-A act inactive.
For CCCCCCOc1ccc(C(=O)O)cc1C#N the results were aDG glyco up inactive, HSF1 inhib inactive, HSF1 activator inactive, DYRK1A inh inactive, NPR2 activator inactive and GC-A act inactive.
Cc1cc([N+](=O)[O-])ccc1NC(=O)c1ccco1 was read as aDG glyco up inactive, HSF1 inhib inactive, HSF1 activator inactive, DYRK1A inh inactive, NPR2 activator inactive and GC-A act inactive.
O=C(N/N=C/c1ccc([N+](=O)[O-])s1)c1cccc(Br)c1 was read as aDG glyco up 8.9, HSF1 inhib inactive, HSF1 activator inactive, DYRK1A inh inactive, NPR2 activator inactive and GC-A act inactive.
`COc1ccc(NCc2nnc(SCC(=O)Nc3cc(C(F)(F)F)ccc3Cl)o2)cc1` gave aDG glyco up inactive, HSF1 inhib -60, HSF1 activator inactive, DYRK1A inh inactive, NPR2 activator inactive and GC-A act inactive.
`O=C(NCCc1ccccc1F)c1cc(COc2ccc(F)cc2F)on1` gave aDG glyco up inactive, NPR2 activator inactive and GC-A act inactive.
O=C(c1ccc([N+](=O)[O-])cc1)N1CCN(c2ncc(Br)cn2)CC1 was read as aDG glyco up inactive, HSF1 inhib -75.8, HSF1 activator inactive, DYRK1A inh inactive, NPR2 activator inactive and GC-A act inactive.
Screening Cc1ccc(C(=O)N/N=C/c2ccc([N+](=O)[O-])s2)cc1 returned aDG glyco up 13, HSF1 inhib -70, HSF1 activator inactive, DYRK1A inh inactive, NPR2 activator inactive and GC-A act inactive.
O=c1oc2ccc(Br)cc2cc1-c1nc2ccccc2o1 was read as aDG glyco up inactive, HSF1 inhib inactive, HSF1 activator inactive, DYRK1A inh inactive, NPR2 activator inactive and GC-A act inactive.
`O=C(Cc1cccs1)NCc1ccccc1Br` gave aDG glyco up inactive, HSF1 inhib inactive, HSF1 activator 94, DYRK1A inh inactive, NPR2 activator inactive and GC-A act inactive.
`CCN(CC)C(=O)COC(=O)c1ccc(C)c(NC(=O)c2ccco2)c1` gave aDG glyco up inactive, HSF1 inhib -59.2, HSF1 activator inactive, DYRK1A inh inactive, NPR2 activator inactive and GC-A act inactive.
`CCc1ccc2c(c1)[C@H]1OCC[C@H]1[C@@H](c1cccs1)N2` gave aDG glyco up inactive, HSF1 inhib inactive, HSF1 activator 69, DYRK1A inh inactive, NPR2 activator inactive and GC-A act inactive.
`Cc1nc(-c2cccc(NC(=O)c3ccc(-n4nccc4C)cc3)c2)cs1` gave aDG glyco up inactive, NPR2 activator inactive and GC-A act inactive.
CC1CCN(CC(=O)c2cccs2)CC1 was read as aDG glyco up inactive, HSF1 inhib -62, HSF1 activator inactive, NPR2 activator inactive and GC-A act inactive.
O=C1CCC(C(=O)Nc2cccc(S(=O)(=O)Nc3ccccc3F)c2)=NN1 was read as aDG glyco up inactive, NPR2 activator inactive and GC-A act inactive.
Screening Cc1ccc(/C=N/NC(=O)c2nnn(-c3nonc3N)c2C(C)C)s1 returned aDG glyco up inactive, HSF1 inhib inactive, HSF1 activator inactive, DYRK1A inh inactive, NPR2 activator inactive and GC-A act inactive.
`CCCCN1/C(=C/c2ccc3ccccc3[n+]2CC)Sc2ccccc21` gave aDG glyco up 8.4, HSF1 inhib inactive, HSF1 activator 57 and DYRK1A inh inactive.
Screening Cc1cc(Br)ccc1SCC(=O)NNC(=O)c1ccco1 returned aDG glyco up inactive, DYRK1A inh inactive, NPR2 activator inactive and GC-A act inactive.
`Cc1ccc(S(=O)(=O)c2c(N)n(CCCO)c3nc4ccccc4nc23)cc1` gave aDG glyco up inactive, HSF1 inhib inactive, HSF1 activator inactive, DYRK1A inh inactive, NPR2 activator inactive and GC-A act inactive.
For Nc1ccn([C@@H]2O[C@H](CNC(=O)[C@@H](N)CSCc3ccccc3)[C@@H](O)[C@H]2O)c(=O)n1 the results were aDG glyco up inactive, NPR2 activator inactive and GC-A act inactive.
